Test results published in PubChem BioAssay AID1259417 (TB Discovery Research, Infectious Disease Research Institute, 2018).
About 760 (69%) of roughly 1,100 compounds were called active. The rule behind the calls is not given here. The set was probably picked from earlier hits. The list shows a part of the results.

Test: M. tuberculosis growth inhibition, HTS (AID 1259417);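 note: bacteria grown with compound for 5 days at 37 °C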
Conditions: stronger effect = higher value, concentration not given here
[1] = M. tuberculosis DsRed fluorescence growth inhibition
[2] = M. tuberculosis growth inhibition

| SMILES | inhibition [1] | inhibition [2] [%] |
| --- | --- | --- |
| CCCCOc1cccc(C(=O)Nc2nnc(-c3ccc(C)cc3C)o2)c1 | 92.2% (active) | 77.5 |
| Cc1ccc(-c2ccc(C=CC(=O)c3ccco3)o2)cc1 | 9.38% (inactive) | 20.8 |
| CCOC(=O)c1c(NC(=O)c2c(F)c(F)c(F)c(F)c2F)sc2c1CCCCC2 | 97.9% (active) | 96.2 |
| COc1ccc(CNC(=O)c2c(N)nc3sc4c(c3c2C(F)(F)F)CCC4)cc1 | 4.42% (inactive) | -3.32 |
| Cc1ccc(-c2nnc(NC(=O)c3c(F)cccc3F)o2)c(C)c1 | 2.49% (inactive) | -10.3 |
| O=C(c1ccc(NC(=O)C2(c3ccccc3)CCCC2)cc1)N1CCCCC1 | 99.8% (active) | 99.3 |
| CC1CCN(C(=S)NC(=O)c2ccc(Cl)cc2)CC1 | 24.6% (active) | 49.7 |
| Cc1nn(Cc2ccccc2Cl)c2sc(C(=O)NCc3ccc4c(c3)OCO4)cc12 | -3.53% (inactive) | -15.9 |
| O=C(/C=C/c1cccc([N+](=O)[O-])c1)c1cccs1 | 94.6% (active) | 96.5 |
| Cc1cccc(NC(=S)NCCN2CCN(c3ccc(F)c(Cl)c3)CC2)c1C | 9.39% (inactive) | -14 |
| O=C(CSc1ccc(Cl)cc1)Nc1ccc(Cl)c(C(F)(F)F)c1 | 0.0104% (inactive) | -15.8 |
| COC(=O)CSc1nnc(NC(=O)c2ccc(Cl)cc2)s1 | 88.6% (active) | 86.6 |
| COC(=O)COc1ccc(NC(=O)c2ccccc2Br)cc1 | 76.3% (active) | 91.1 |
| CC1CCc2c(sc3ncn(C(C)C(=O)OCc4ccccc4)c(=O)c23)C1 (stereo not given) | 6.46% (inactive) | 8.18 |
| CCOc1ccc(NC(=O)CSc2nnc(Cc3ccc(OC)cc3)o2)cc1 | 3.01% (inactive) | 2.07 |
| Oc1cccc2ccc(C=Cc3cccc(F)c3)nc12 | 98.8% (active) | 99.7 |
| O=C(C=Cc1cccs1)N(CCCn1ccnc1)c1nc2ccccc2s1 | 98.3% (active) | 99.1 |
| O=S(Cc1ccccc1)c1nc2ccccc2s1 (stereo not given) | 51.3% (active) | 74.9 |
| COC(=O)CN1C(c2ccc(OC)cc2)=Nc2ccc(Cl)cc2C1c1ccccc1 (stereo not given) | 52.5% (active) | 79.3 |
| CCn1c(C=Cc2ccc([N+](=O)[O-])o2)nc2ccc(I)cc2c1=O | 36.1% (active) | 34.3 |
| CC(=O)c1ccc(NCCC(=O)c2ccco2)cc1 | 17.6% (active) | 59.4 |
| CCOc1ccc(NCCC(=O)c2cccs2)cc1 | -0.257% (inactive) | -9.66 |
| CC(C)(C)c1ccc(C(=O)Nc2nc3ccccc3[nH]2)cc1 | 65.8% (active) | 86.5 |
